PubChem BioAssay AID1063 (University of Pittsburgh Molecular Library Screening Center, 2008)
Screen size: about 200,000 compounds; about 18,000 (9%) were called active. Rule as the data show it: active = inhibition above about 50%; inactive = the rest. The sample as a whole holds a higher share of actives than the screen did.

Assay: Leishmania major promastigote growth inhibition, primary screen (AID 1063);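 also: promastigotes grown with compound for 44 hours at 28 °C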
Details: Leishmania major promastigotes, resazurin fluorescence viability; at 10 µM; hits give high values

| Structure (SMILES) | inhibition |
| --- | --- |
| O=C(Nc1ccc(N2CCOCC2)cc1)c1ccc2c(c1)OCO2 | -0.26% (inactive) |
| CCOc1ccc(C(=O)NC2CCN(CC(=O)NCc3cccs3)CC2)cc1 | -4.61% (inactive) |
| CC1CC1C(=O)OCC(=O)c1c(N)n(C)c(=O)n(C)c1=O (centres undefined) | -4.6% (inactive) |
| COc1cc(OC)nc(S(C)(=O)=O)n1 | -0.01% (inactive) |
| CC(N=Cc1nc(-c2ccccc2)oc1O)c1ccccc1 (centres undefined) | -1.28% (inactive) |
| CCOC(=O)c1c(C)[nH]c(=S)c(C#N)c1-c1ccccc1 | -3.7% (inactive) |
| COc1ccc(/C=C/C(=O)OCC(=O)Nc2cccc(Oc3ccccc3)c2)c(OC)c1 | -2.55% (inactive) |
| Cc1ccc(S(=O)(=O)N2CC(=O)Nc3ccccc32)cc1C | 3.05% (inactive) |
| Cn1c(=O)c2c(ncn2CCc2ccccc2)n(C)c1=O | -0.5% (inactive) |
| Cc1cc(C)c2[nH]c(=O)c(C(c3nnnn3Cc3ccc4c(c3)OCO4)N3CCCC3)cc2c1 (centres undefined) | 27.4% (inactive) |
| CC(C)(C)C(=O)NCCCNc1ccc([N+](=O)[O-])cc1 | -6.51% (inactive) |
| CCOC(=O)Cn1nnnc1C | -3.4% (inactive) |
| CC1(C)CC(CC(=O)O)C(=O)O1 (centres undefined) | -2.75% (inactive) |
| COc1ccc(-c2nnc(SC(=O)N3c4ccccc4Sc4ccccc43)o2)cc1 | 84.1% (active) |
| C/C(=N\NC(=O)NC1CCCCC1)c1ccc(OC(F)F)cc1OC(F)F | 46.4% (inactive) |
| Cn1ncc2c(Nc3cccc4ccccc34)ncnc21 | -6.4% (inactive) |
| CCC(=O)N1CCC(C(N)=O)(N2CCCCC2)CC1 | 0.56% (inactive) |
| COc1c(C)cc(C(=O)C2CCCN(S(=O)(=O)c3c(C)noc3C)C2)cc1C (centres undefined) | 6.97% (inactive) |
| COc1ccc(NC(=O)CCNS(=O)(=O)c2ccc3c(c2)c(=O)n(C)c(=O)n3C)cc1OC | -8.95% (inactive) |
| O=C(Cn1c(COc2ccccc2)nc2ccccc21)Nc1cc(Cl)c(Cl)cc1Cl | 94.1% (active) |
| CC(C)(C)NC(=O)NC(=O)COC(=O)Cc1ccc(Cl)cc1Cl | -4.1% (inactive) |
| COc1ccccc1CC(NC(C)=O)C(=O)NC1CCN(C(=O)Nc2ccccc2Cl)CC1 (centres undefined) | -3.45% (inactive) |
| COc1ccc(OC)c(Nc2nc(-c3ccc(O)c(O)c3)cs2)c1 | 20.7% (inactive) |
| CC(Nc1nc(N2CCOCC2)nc2ccccc12)c1ccccc1 (centres undefined) | 54.2% (active) |

| Structure (SMILES) | inhibition |
| --- | --- |
| COCCCNC(=O)Cn1c(=O)n(Cc2ccccc2Cl)c(=O)c2cc(OC)c(OC)cc21 | -3.45% (inactive) |
| CC(C)Oc1ccc(Cc2n[nH]c(=S)n2Cc2ccccc2)cc1Cl | 4.91% (inactive) |
| CCOc1ccc(C2c3[nH]c4ccccc4c3CCN2Cc2cn(CC)nc2C)cc1 (centres undefined) | 64.3% (active) |
| N#Cc1ncc(C(F)(F)F)cc1Oc1cccnc1 | -5.89% (inactive) |
| O=C(OCC(=O)c1cccs1)c1ccc([N+](=O)[O-])o1 | 13.5% (inactive) |
| COc1ccc(OC)c(-n2c(=S)[nH]c3cc(C(=O)N4CCCCC4)ccc3c2=O)c1 | -7.75% (inactive) |
| O=C(Nc1ccc(S(=O)(=O)N2CCCC2)cc1Cl)C1=COCCO1 | 13.3% (inactive) |
| CN(C)CCN=c1cc(-c2ccccc2)oc2ccc(Cl)cc12 | 63% (active) |
| Cc1[nH]c2ccccc2c1-c1ccc(Cl)nn1 | -2.46% (inactive) |
| O=C(Nc1cc(Cl)cc(Cl)c1)C(NCCCO)c1ccccc1 (centres undefined) | 10.6% (inactive) |
| COc1cccc(NC(=O)c2nn(-c3ccc(OC)cc3OC)c(=O)c3ccccc23)c1 | -3.79% (inactive) |
| O=C(CCc1ccc(S(=O)(=O)NC2CCCCC2)cc1)NCc1ccccc1 | 43.9% (inactive) |
| N#C/C(=C/c1ccc(N2CCCCC2)o1)C(=O)NCCc1c[nH]c2ccccc12 | 0.13% (inactive) |
| Cc1ccc(-n2c(O)c(C=Nc3ccc(S(=O)(=O)Nc4ncccn4)cc3)c3ccccc3c2=O)cc1C | -5.1% (inactive) |
| N=C1C(c2nc3ccccc3s2)=C(O)CN1NC(=O)c1ccc([N+](=O)[O-])cc1 | -3.94% (inactive) |
| Cn1c(-c2ccccc2)c[n+]2c1CCCCC2 | 0.17% (inactive) |
| COc1cccc(-c2ccc(SCC(=O)N3CCN(c4ccccc4)CC3)nn2)c1 | 4.58% (inactive) |
| O=C(/C=C/c1ccc(Cl)cc1Cl)NCc1ccco1 | -1.38% (inactive) |
| Cc1c(Cl)c([N+](=O)[O-])nn1Cc1ccc(C(=O)N/N=C\c2cc(Cl)ccc2O)o1 | 100% (active) |
| O=C(N/N=C/c1ccco1)c1ccc(NC(=O)C2CC2)cc1 | 5.98% (inactive) |
| COC(=O)c1ccc(NC(=O)c2cc(Cl)ccc2OC)cc1 | -3.49% (inactive) |
| COc1ccc(C2CC(=O)Nc3sc(=N)c4c(N)c(C#N)c(N)nc4c32)cc1OC (centres undefined) | -5.32% (inactive) |
| C=CCN1C2CCCC1CC(NC(=S)Nc1cccc(OC)c1)C2 (centres undefined) | 54.3% (active) |
| Cn1c(=O)c2c(nc(N/N=C/c3cccs3)n2Cc2ccc(Br)cc2)n(C)c1=O | 60.3% (active) |

| Structure (SMILES) | inhibition |
| --- | --- |
| COc1cc(/C=N/N=C(\N)c2nonc2N)cc(OC)c1OC | 13.2% (inactive) |
| CCOc1cccc(-c2nn3c(-c4ccccn4)nnc3s2)c1 | 6.06% (inactive) |
| CCCCN(CC)CCCNC(=O)CS(=O)(=O)Cc1nc(-c2cccc(OC)c2)oc1C | 72.4% (active) |
| C/C(=N/OC(=O)c1c(-c2c(F)cccc2Cl)noc1C)c1cnccn1 | 0.04% (inactive) |
| COCCN(C(=O)c1ccccc1F)c1c(N)n(Cc2ccccc2)c(=O)[nH]c1=O | -1.31% (inactive) |
| COc1cc(NS(=O)(=O)c2ccccc2)ccc1-n1nc(C)cc1C | -5.46% (inactive) |
| COc1cccc(-n2c(=O)c3c(C)c(C(=O)N(C)C)sc3n(CC(=O)NCCc3ccc(OC)c(OC)c3)c2=O)c1 | 2.17% (inactive) |
| CC1CCCCN1S(=O)(=O)c1ccc(S(=O)(=O)N(CC(=O)Nc2ccccc2)Cc2cccs2)cc1 (centres undefined) | -0.93% (inactive) |
| COc1ccc(Cc2nnc(SCC(=O)c3cccc([N+](=O)[O-])c3)n2C)cc1 | 7.37% (inactive) |
| O=C(/C=C/c1ccccc1Cl)Nc1ccc(S(=O)(=O)Nc2ncccn2)cc1 | -5.22% (inactive) |
| CCC(C)(C)n1nnnc1C(c1ccccc1OC)N1CCSCC1 (centres undefined) | 6.66% (inactive) |
| Cc1ccc(C(=O)NCC2CCCO2)o1 (centres undefined) | -4.63% (inactive) |
| CCCCN(C)CCC(=O)Nc1ccc(Cl)cc1 | 63.4% (active) |
| COC(=O)c1sc2[nH]c(=S)n(N)c(=O)c2c1C | -7.2% (inactive) |
| CCOC(=O)c1sc(/N=C/C2=C(O)CC(C)(C)CC2=O)c(C(=O)OCC)c1C | -3.8% (inactive) |
| Cc1cc(C)c2c3c(sc2n1)C(c1ccccc1)C(C#N)=C(N)O3 (centres undefined) | 100% (active) |
| COc1cccc2sc(N(CCCN(C)C)C(=O)C(c3ccccc3)c3ccccc3)nc12 | 94.5% (active) |
| CCCCC(O)(CCCC)C(=O)NN(C(=O)CCl)c1ccccc1 | 54.5% (active) |
| C/C(=N\NC(=O)c1cccc(N2CCCC2=O)c1)c1ccc(N)cc1 | -3.01% (inactive) |
| CCOc1cc(CNn2c(C)nnc2SCC(=O)NC(C)(C)C)ccc1OCC(=O)NC(C)(C)C | 0.56% (inactive) |
| CSc1nc2ccc(S(=O)(=O)N3CCc4ccccc43)cc2s1 | 0.05% (inactive) |
| Cc1ccc(-n2ncc3c(=O)n(-c4ccc(C)c(C)c4)c(-c4ccco4)nc32)cc1 | 51.5% (active) |
| Cc1ccccc1-c1nc(C#N)c(NCc2ccco2)o1 | -3.77% (inactive) |
| Cc1cccc(NC(=S)NCCc2ccc(F)cc2)c1C | 28.5% (inactive) |

| Structure (SMILES) | inhibition |
| --- | --- |
| O=C(c1cn2ccccc2n1)N1CCc2c([nH]c3ccccc23)C1c1ccccn1 (centres undefined) | 13.8% (inactive) |
| O=C(NC(Cc1c[nH]c2ccccc12)C(=O)N/N=C/c1ccc(Br)cc1)c1cccs1 (centres undefined) | 65.6% (active) |
| C=CCn1c(N)c(C(=O)OCC(C)C)c2nc3ccccc3nc21 | 61% (active) |
| CCn1c(CSCc2c(Cl)cccc2Cl)n[nH]c1=S | 81.2% (active) |
| Clc1ccc(-c2ncc3ccccn23)c(Cl)c1 | 4.32% (inactive) |
| COc1cccc(CN(C)CC(=O)Nc2ccccc2C(=O)Nc2ccccc2)c1 | 16.9% (inactive) |
| COc1cc(CNc2ncn[nH]2)ccc1OCc1ccccc1C | -5.58% (inactive) |
| O=C(CN1C(=O)NC2(CCCCCC2)C1=O)NC1CC1 | -1.36% (inactive) |
| NS(=O)(=O)c1ccc(NC(=S)Nc2ccc(Br)c(Cl)c2)cc1 | 10.7% (inactive) |
| Cc1ccc2[nH]c(=O)c(CC=C(Cl)Cl)c(C)c2c1 | 5.81% (inactive) |
| OCCC1CN(Cc2cnc(-c3ccccc3)s2)CCN1CCc1ccccc1 (centres undefined) | 83.7% (active) |
| C[C@@H]1C[C@@H]2O[C@H]2/C=C\C=C\C(=O)Cc2c(Cl)c(O)cc(O)c2C(=O)O1 | 100% (active) |
| CCN(CC)S(=O)(=O)c1ccc(N2CCCC2)c(NS(=O)(=O)c2cccs2)c1 | -1.33% (inactive) |
| Cc1nnsc1C(=O)Nc1cccc(Cl)c1C | -7.14% (inactive) |
| CCn1c(SCc2cc(=O)n3ccsc3n2)nc2ccccc21 | -1.53% (inactive) |
| Oc1ccccc1N1CCN(C(=S)NCc2ccccc2)CC1 | -5.57% (inactive) |
| O=C(CSc1nnc(-c2ccncc2)n1-c1ccc(Cl)cc1)Nc1ccc(C(=O)O)cc1 | -7.6% (inactive) |
| COc1ccc(Cn2nnc3c(=O)[nH]c(C4CCN(C(=O)c5ccccc5Cl)CC4)nc32)cc1 | -0.57% (inactive) |
| COc1ccc(C(=O)NC(=S)Nc2ccc(N3CCCC3)cc2)cc1OC | 26.5% (inactive) |
| Nc1c(C(=O)NCc2ccccc2)nnn1Cc1cccc(Cl)c1 | -2.28% (inactive) |
| CC(=O)N1C(C)c2ccccc2C(C)(C)CC12CCCCC2 (centres undefined) | 10.5% (inactive) |
| CCSc1ccccc1C(=O)Nc1ccc2c(c1)OCO2 | 7.96% (inactive) |
